# Results: PMC11062922 (Nature Chemical Biology, 2023)
# Legend:
# Set-up in all cases: species or system human, MV4-11 + K-562 + COLO205 + SK-N-BE2 + OVCAR-8
# AMPK-alpha2 = settings: compound concentrations: 100 nM and 1000 nM (sheet 'Samples')
# CIT = settings: compound concentrations: 100 nM and 1000 nM (sheet 'Samples')
# CLK1 = settings: compound concentrations: 100 nM and 1000 nM (sheet 'Samples')
# CLK2 = settings: compound concentrations: 100 nM and 1000 nM (sheet 'Samples')
# CSNK2A1 = settings: read-out: Kinobeads Data; compound concentrations: 100 nM and 1000 nM (sheet 'Samples'); n = 1
# CSNK2A2 = settings: read-out: Kinobeads Data; compound concentrations: 100 nM and 1000 nM (sheet 'Samples'); n = 1
# DYRK1A = settings: compound concentrations: 100 nM and 1000 nM (sheet 'Samples')
# DYRK1B = settings: compound concentrations: 100 nM and 1000 nM (sheet 'Samples')
# EPHB1 = settings: compound concentrations: 100 nM and 1000 nM (sheet 'Samples')
# [1] = system: JAK2(JH1domain-catalytic); settings: compound concentrations: 100 nM and 1000 nM (sheet 'Samples')
# LCK = settings: compound concentrations: 100 nM and 1000 nM (sheet 'Samples')
# MEK5 = settings: compound concentrations: 100 nM and 1000 nM (sheet 'Samples')
# MERTK = settings: compound concentrations: 100 nM and 1000 nM (sheet 'Samples')
# MLK3 = settings: compound concentrations: 100 nM and 1000 nM (sheet 'Samples')
# NEK2 = settings: compound concentrations: 100 nM and 1000 nM (sheet 'Samples')
# NEK3 = settings: compound concentrations: 100 nM and 1000 nM (sheet 'Samples')
# SLK = settings: compound concentrations: 100 nM and 1000 nM (sheet 'Samples')
# STK16 = settings: compound concentrations: 100 nM and 1000 nM (sheet 'Samples')
# TBK1 = settings: compound concentrations: 100 nM and 1000 nM (sheet 'Samples')
# [2] = system: TYK2(JH2domain-pseudokinase); settings: compound concentrations: 100 nM and 1000 nM (sheet 'Samples')
# 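Also: kinobeads ε competition pulldown from cell lysate, compound preincubated 45 min at 4 °C, bound kinases quantified by LC–MS/MS relative to DMSO control.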
compound,measurement,setting,value
COc1cc(Nc2ncc3c(C)nc(-c4cc5ccccc5[nH]4)n3n2)cc(OC)c1OC [GW869516X],Kinobeads Data,AMPK-alpha2,no target
same,Kinobeads Data,CIT,no target
same,Kinobeads Data,CLK1,no target
same,Kinobeads Data,CLK2,no target
same,potency estimated from few doses,CSNK2A1,78 nM
same,potency estimated from few doses,CSNK2A2,56 nM
same,Kinobeads Data,DYRK1A,no target
same,Kinobeads Data,DYRK1B,no target
same,Kinobeads Data,EPHB1,no target
same,Kinobeads Data,[1],no target
same,Kinobeads Data,LCK,no target
same,Kinobeads Data,MEK5,no target
same,Kinobeads Data,MERTK,no target
same,Kinobeads Data,MLK3,no target
same,Kinobeads Data,NEK2,no target
same,Kinobeads Data,NEK3,no target
same,Kinobeads Data,SLK,no target
same,Kinobeads Data,STK16,no target
same,Kinobeads Data,TBK1,no target
same,Kinobeads Data,[2],no target
